High-throughput results (PubChem BioAssay)
Only some compounds are listed: those with a hit (about 2.9% of all), similar ones and a draw of the others.
DRD3 agonist: activates the human D3 dopamine receptor | P35462 | D3R DiscoveRx beta-arrestin cells, luminescence, 90 min | max activation, % | 0.58% of 410,000 active | AID 652048; in the data active = max activation above about 30%
Target sequence (P35462 whole entry, looked up): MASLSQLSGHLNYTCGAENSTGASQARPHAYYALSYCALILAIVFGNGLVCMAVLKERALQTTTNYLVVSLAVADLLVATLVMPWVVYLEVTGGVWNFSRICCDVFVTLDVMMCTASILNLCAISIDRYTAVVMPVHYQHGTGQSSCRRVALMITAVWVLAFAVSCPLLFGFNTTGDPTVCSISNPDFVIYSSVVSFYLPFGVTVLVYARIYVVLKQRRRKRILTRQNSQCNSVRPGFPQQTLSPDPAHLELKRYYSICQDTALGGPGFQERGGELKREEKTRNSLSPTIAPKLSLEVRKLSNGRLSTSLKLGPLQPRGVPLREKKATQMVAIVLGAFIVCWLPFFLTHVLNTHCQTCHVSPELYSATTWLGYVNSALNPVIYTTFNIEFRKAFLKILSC
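Cells at 1500/well, incubated overnight, then treated with pinned compounds (dopamine as control) for 90 min at 37 degrees C. DiscoveRx reagent added for 30 - 60 minutes at room temperature; luminescence read.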
D3 antag: D3 dopamine receptor (human) antagonism. P35462. D3R cells, DiscoveRx beta-arrestin luminescence, antagonist mode; active compounds read low. max response, negative = inhibition, %. 2.5% of 360,000 active. AID 652054; in the data active = max response below about -50%; inconclusive = no clear call, values can overlap the other calls
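Cells plated overnight at 1500 cells/well, then exposed to library compounds with dopamine controls for 90 minutes at 37 degrees C. DiscoveRx reagent added for 30–60 minutes at room temperature; luminescence read, quantitative HTS format.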
TRPML1 inh: blocks the human TRPML1 channel. TRPML1-inducible cells, Ca2+ dye fluorescence, FDSS; active compounds read low; inhibition of EC80 agonist-evoked calcium signal. activity change, negative = inhibition, % (concentration not given with the values). 0.02% of 390,000 active. AID 624415; in the data active = activity change below about -50%; inconclusive = between about -30% and that limit;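 also: stimulus is agonist 54-4 at its EC80 concentration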
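TRPML1-DL cells, Tet-induced overnight (~16 h, 37 °C) at 1,500 cells/well, were loaded with Ca8 no-wash dye plus quencher for 45-90 min at room temperature. Compounds were pinned during FDSS kinetic reading; agonist 54-4 at EC80 (4 uM final) then added.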
TRPML1 agonist: human mucolipin-1 channel agonism; AID 624414; activation, % (test concentration not listed); TRPML1-expressing cells, Ca2+ dye fluorescence, FDSS; 0.12% of 410,000 active; in the data active = activation above about 50%; inconclusive = mostly about 30% to 49%
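Tetracycline-induced TRPML1-DL cells are seeded and incubated overnight before loading with a no-wash Ca2+ dye and quencher. Agonist activity is taken from the 110 s fluorescence read following compound pin-transfer on an FDSS, before EC80 54-4 challenge.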
Hits are given with their value.

What do the screens show for `OCC1CCCN(C2CCN(Cc3nc(Cc4cccc(C(F)(F)F)c4)no3)CC2)C1` (configuration not stated)?
DRD3 agonist: 30.1; D3 antag: inactive; TRPML1 inh: inactive; TRPML1 agonist: inactive

What do the screens show for `Cc1cccc(C)c1Nc1ncccc1C(=O)O`?
DRD3 agonist: inactive

What do the screens show for `COc1ccc(F)c(CN2CCCC(CO)(Cc3cccc(Cl)c3)C2)c1` (configuration not stated)?
DRD3 agonist: inactive; D3 antag: inconclusive

How did CC(=O)N(CCCN(C)C)Cc1ccccn1 do in these assays?
DRD3 agonist: 44; D3 antag: inactive; TRPML1 inh: inactive; TRPML1 agonist: inactive

Results for Cc1cccc(C)c1NC(=O)c1ccc2sc([C@@H]3O[C@H](CO)[C@H](O)[C@H](O)[C@H]3O)nc2c1 ?
DRD3 agonist: inactive; D3 antag: -52; TRPML1 agonist: inactive

Results for CCN(CC)CCCNC(=O)c1ccc2c(c1)N(Cc1c(F)cccc1Cl)C(=O)c1ccccc1S2 ?
DRD3 agonist: inactive; TRPML1 inh: inactive; TRPML1 agonist: inactive

Results for COc1cc(C(=O)OCCN2CCOCC2)cc(OC)c1OC ?
DRD3 agonist: inactive; D3 antag: inactive; TRPML1 inh: inactive; TRPML1 agonist: inactive

Results for CCOC(=O)C1(CCOc2ccccc2)CCN(Cc2ccc(O)cc2)CC1 ?
DRD3 agonist: inactive; D3 antag: inconclusive; TRPML1 inh: inactive; TRPML1 agonist: inactive

How did CCOC(=O)C(NC(C)=O)C(O)c1ccc([N+](=O)[O-])cc1 (configuration not stated) do in these assays?
DRD3 agonist: inactive; D3 antag: inactive; TRPML1 inh: inactive; TRPML1 agonist: inactive

Results for Fc1ccccc1C(c1nnnn1C1CCCC1)N1CCN(Cc2ccccc2)CC1 (configuration not stated) ?
DRD3 agonist: inactive; D3 antag: inactive; TRPML1 inh: inactive; TRPML1 agonist: inactive

What do the screens show for `CC(C)n1cc(CN2CCC(C(=O)Nc3ccc(Oc4ccccc4F)cc3)CC2)cn1`?
DRD3 agonist: inactive; D3 antag: -60.8; TRPML1 inh: inactive; TRPML1 agonist: inactive

How did O=C(N/N=C/c1ccccc1F)NC12CC3CC(CC(C3)C1)C2 do in these assays?
DRD3 agonist: inactive; D3 antag: inactive; TRPML1 inh: inactive; TRPML1 agonist: inactive

Results for CCOc1ccccc1/C=N/NC(=O)c1cccc(S(=O)(=O)N2CCOCC2)c1 ?
DRD3 agonist: inactive; D3 antag: -62.8; TRPML1 inh: inactive; TRPML1 agonist: inactive

Results for O=C(c1cccc(S(=O)(=O)N2CCOCC2)c1)N1CCN(C/C=C/c2ccccc2)CC1 ?
DRD3 agonist: 31; D3 antag: inactive; TRPML1 inh: inactive; TRPML1 agonist: inactive

How did CN1C(C(=O)Nc2ccc(C(=O)O)cc2)=C(O)c2ccccc2S1(=O)=O do in these assays?
DRD3 agonist: 60.0; D3 antag: inactive; TRPML1 inh: inactive; TRPML1 agonist: inactive

Results for CNS(=O)(=O)c1cc(-c2nnc(Nc3cc(C)ccc3C)c3ccccc23)ccc1C ?
DRD3 agonist: inactive; TRPML1 inh: inactive; TRPML1 agonist: inactive

What do the screens show for `NS(=O)(=O)c1ccc(NC(=O)c2cnn3c2NC(=C2CC2)C=C3C(F)F)cc1`?
TRPML1 agonist: inactive

How did CC(=O)c1ccccc1OCC(O)CN1CCN(c2ccccn2)CC1 (configuration not stated) do in these assays?
DRD3 agonist: inactive; D3 antag: inactive; TRPML1 inh: inactive; TRPML1 agonist: inactive

Results for Cc1cc(Br)ccc1NC(=O)c1cn(C2CCCC2)c(=O)c2c1c1ccccc1n2C ?
DRD3 agonist: inactive; TRPML1 inh: inactive; TRPML1 agonist: inactive

How did CN[C@@H]1[C@@H](O[C@H]2O[C@H](CO)[C@@H](N)[C@H](O)[C@H]2O)O[C@H]2C[C@@H](N)[C@@H](O[C@H]3[C@H](O)[C@@H](O)[C@H](N)C[C@@H]3N)O[C@@H]2[C@@H]1O do in these assays?
DRD3 agonist: inactive

Results for Cc1cccc(C(=O)CC(=O)c2cc(Cl)ccc2O)c1 ?
DRD3 agonist: inactive; D3 antag: -79; TRPML1 inh: inactive; TRPML1 agonist: inactive

How did COc1ccccc1N1CCN(CCCN2C(=O)C3CCCCN3C2=O)CC1 (configuration not stated) do in these assays?
DRD3 agonist: inactive; D3 antag: -66; TRPML1 inh: inactive; TRPML1 agonist: inactive

How did O=C(c1ccc(CN2CCc3ccccc3C2)cc1)N1CCN(c2ccccc2)CC1 do in these assays?
DRD3 agonist: inactive; D3 antag: -62.3; TRPML1 inh: inactive; TRPML1 agonist: inactive

How did Cc1cccn2c(=O)c3cc(C(=O)NCCN4CCOCC4)c(=N)n(CCCN4CCOCC4)c3nc12 do in these assays?
DRD3 agonist: inactive; D3 antag: inactive; TRPML1 inh: inactive; TRPML1 agonist: inactive

What do the screens show for `COc1cccc(/C=C2/C(=O)NN(c3ccc(F)cc3)C2=O)c1`?
DRD3 agonist: inactive; D3 antag: inactive; TRPML1 inh: inactive; TRPML1 agonist: inactive

Results for CCCCCCCC/C=C\CCCCCCCC(=O)NCCc1ccc(O)c(O)c1 ?
DRD3 agonist: 211; D3 antag: inactive; TRPML1 inh: inactive; TRPML1 agonist: inactive

What do the screens show for `COc1ccc(OCc2nnc(SC(C)C(=O)Nc3ccc(N4CCOCC4)cc3)n2C)cc1` (configuration not stated)?
DRD3 agonist: inactive; D3 antag: -77; TRPML1 inh: inactive; TRPML1 agonist: inactive

How did CN(C)c1ccc(/C=C/c2cc3ccccc3c[n+]2C)cc1 do in these assays?
TRPML1 agonist: inactive

What do the screens show for `Cc1nnc(Sc2cc(NCCCO)c([N+](=O)[O-])c3nonc23)s1`?
DRD3 agonist: inactive; D3 antag: -97; TRPML1 inh: inactive; TRPML1 agonist: inactive

What do the screens show for `CC(C)=CCC[C@H](C)C[C@@H]1Cc2[nH]c(=S)[nH]c(=O)c2[C@@H](c2ccc(F)cc2)O1`?
DRD3 agonist: inactive; D3 antag: -55; TRPML1 agonist: inactive

What do the screens show for `Cc1ccc(OCCN2CCCCCC2)c(C)c1`?
DRD3 agonist: inactive; D3 antag: inconclusive; TRPML1 inh: inactive; TRPML1 agonist: inactive

Results for CC(Sc1nnc(C2CC2)n1C)C(=O)Nc1ccc(N2CCOCC2)cc1 (configuration not stated) ?
DRD3 agonist: inactive; D3 antag: inactive; TRPML1 inh: inactive; TRPML1 agonist: inactive

How did Cn1cccc1/C=N/NC(=O)Cn1cnc2ccccc21 do in these assays?
DRD3 agonist: inactive; D3 antag: -75; TRPML1 inh: inactive; TRPML1 agonist: inactive

Results for CCNC(=O)C1CCCN(C(=O)c2ccc(OC)c(OC)c2)CC1 (configuration not stated) ?
DRD3 agonist: 79; D3 antag: inactive; TRPML1 agonist: inactive

Results for Cc1ccc(-c2c(C3C4C=CCCC4(C)C(=O)N3Cc3ccccc3)ccc3ccccc23)cc1 (configuration not stated) ?
TRPML1 inh: inactive; TRPML1 agonist: inactive

What do the screens show for `COc1cccc(CSc2nc(-c3ccccc3OC)nc3c2Cc2c(CO)cnc(C)c2O3)c1`?
DRD3 agonist: inactive; TRPML1 inh: inactive; TRPML1 agonist: inactive

How did CC(C)(C)Cc1c(-c2ccc(C#N)cc2)nc2c(Cl)cc(C(F)(F)F)cn12 do in these assays?
DRD3 agonist: inactive; D3 antag: inactive; TRPML1 inh: inactive; TRPML1 agonist: 72.1
